Drawing on PubChem BioAssay AID626 (Vanderbilt High Throughput Screening Facility, 2007), this text covers B-score for 39 compounds.

Hit rate of the full screen: of about 64,000 compounds, about 1,900 (3%) were called active. Many of the other results were omitted from the sample, so actives are more common in it than they were. Unmarked numbers belong to inactive results.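 Rule for the calls: active = fluorescence rise, raw or as B-score row- and column-corrected plate score, outside the 99.7% band of its plate's samples, either direction; inactive = the rest.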

The test system of this test is Muscarinic acetylcholine receptor M1. The test is described as follows: M1 muscarinic receptor agonists, primary screen, CHO-M1 cells, Fluo-4 calcium, agonist mode (AID 626). The settings on record: Fluo-4 calcium fluorescence, at 10 µM, stronger effect = higher value.
Turning to `CC1(C)CC(O)C(CCC(O)c2ccccc2)C(C)(C)N1` (centres undefined), the B-score is 2.64. Under `COc1ccccc1NC(=O)CSc1nnc(-c2ccoc2C)n1CCc1ccccc1` stands 0.464; under `CCOC(=O)C1CCN(C(=O)C2CCN(S(=O)(=O)c3c(C)noc3C)CC2)CC1`, -0.00598; under `CCNS(=O)(=O)c1ccc(NC(=O)Nc2cccc(OC)c2)cc1`, 2.45.

As to `COc1cccc(-n2cc3c(c2-c2ccccc2)c(=O)n(C)c(=O)n3C)c1`, the B-score was 7.45 (active). Under `O=C1c2ccccc2-c2ncnc3c(N4CCOCC4)cc(N4CCOCC4)c1c23` stands 2.4 (active). To `Cn1c(C(=O)NCCCN2CCN(c3cccc(Cl)c3)CC2)cc2c(=O)n(C)c3ccccc3c21` belongs -1.68; to `CCn1c(SCCC(C)C)nnc1-c1c[nH]c2ccccc12`, 0.584; to `CCOc1ccc2nc(NCCNS(=O)(=O)c3ccccc3)c(C#N)cc2c1`, -0.354. For the compound `CCCN1CC=C2C(C#N)=C(N)C(C#N)(C#N)C(c3cc(OC)ccc3OC)C2C1` (centres undefined), the B-score is 47 (active). For the compound `Cc1cccc(CC(=O)Nc2c3c(nn2-c2cccc(Cl)c2)CS(=O)C3)c1` (centres undefined), the B-score was -1.33.

Take `CCC(C)(C)NC(=O)C(c1cccn1C)N(Cc1ccc(C)cc1)C(=O)Cn1nnc2ccccc21` (centres undefined): the B-score was -0.864. To `CS(=O)(=O)N(Cc1nc2sc3c(c2c(=O)[nH]1)CCCC3)C1CCCCC1` belongs -0.0154. Under `CCOC(=O)C1CCCN(C(=O)c2cncc(Br)c2)C1` (centres undefined) stands -0.115; under `O=C(CSc1nnc(Cn2cnc3ccccc32)o1)c1ccccc1`, 2.49 (active); under `COc1ccc2c(c1)C=CC1(O2)N(CCO)c2ccccc2C1(C)C` (centres undefined), 0.737. To `COC(=O)c1cn(CC(=O)NCc2cccs2)c2ccccc12` belongs -0.913; to `O=C(Nc1nnc(CCc2ccccc2)s1)C1CCCO1` (centres undefined), -0.799.

`COC(=O)Cn1cc(C(=O)c2cccs2)c2ccccc21`: the B-score was -0.298. Under `CCOc1cc(NC(=O)c2ccco2)c(OCC)cc1NC(=O)COc1ccccc1` stands 0.0561; under `O=C(Nc1ccccc1N1CCN(C(=O)c2ccccc2)CC1)c1ccc2c(c1)OCO2`, 2.96 (active); under `CCOc1cccc(-n2nnnc2-c2ccc(OC)cc2)c1`, -0.152. Under `O=S(=O)(Nc1ccccn1)c1ccc(Oc2ccccc2)cc1` stands -0.897; under `CN1C(C)(C)CC(NC(=O)CCC(=O)NC2CC(C)(C)N(C)C(C)(C)C2)CC1(C)C`, -0.271; under `Oc1c(C(c2ccco2)N2CCC3(CC2)OCCO3)sc2ncnn12` (centres undefined), -0.563. To `Cc1ccc(C(=O)Nc2ccccc2C(=O)NC2CCCCC2)cc1S(=O)(=O)N1CCOCC1` belongs -0.515; to `Cc1cc(C)n(C(=O)c2ccc(C)c(S(=O)(=O)N3CCOCC3)c2)n1`, -0.672. Take `CCCCn1c(SCC(=O)NCCc2ccc(OC)c(OC)c2)nc2c1c(=O)n(C)c(=O)n2C`: the B-score was 0.299. On to `CC(C)(C)Nc1c(N)c(=O)oc2ccccc12`, for which the B-score was 0.371. On to `COc1cccc(-c2nn(C)c3sc(C(=O)N4CCN(c5ccccc5)CC4)cc23)c1`, for which the B-score is -0.654. To `COc1ccc(OC)c(S(=O)(=O)Nc2ccccc2F)c1` belongs -0.55; to `O=S(=O)(Nc1ccc2nc(-c3ccco3)[nH]c2c1)c1ccccc1`, -0.0329; to `CCOC(=O)CNC(=O)CN1C(=O)CCSc2ccccc21`, -0.158. To `CCCOc1ccccc1C1CC(=O)Nc2cc3c(cc21)OCO3` (centres undefined) belongs 4.33 (active). To `CCOc1cc(/C=N/O)cc(Br)c1OC` belongs 0.00429; to `CCOc1ccc(C2C(C(=O)O)c3ccccc3C(=O)N2CCN2CCOCC2)cc1` (centres undefined), 0.0396.

With `CCOC(=O)C1CCN(C(=O)c2oc3ccc(S(=O)(=O)N4CCCCCC4)cc3c2C)CC1`, the B-score is 1.57.

`COc1ccccc1Cc1nc(-c2ccc(C)cc2)no1`: the B-score is 3.86 (active).

As for `COc1cccc(OCCOc2cccc(/C=N/n3cnnc3)c2)c1`, the B-score is 0.112.
